Screening data: PubChem, National Center for Advancing Translational Sciences (NCATS)
An excerpt weighted towards active compounds, which were near 8.2% of everything screened.
SW480 rerep: DNA re-replication induction in SW480 cells. SW480 DNA re-replication, Hoechst DNA content imaging, 48 h. Potency, µM (titrated, usually from 46.1 µM), without a hit: top-dose re-replication activation, most hits filed as activators. 1.8% of 340,000 active. AID 624297; note: % of control where 0% means no effect; nearly all actives have a fitted effect of over 55% in size
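Image-based read-out: total Hoechst fluorescence of nuclei (405 nm excitation, 500-530 nm emission), with hits raising the fraction of high-intensity nuclei. SW480 colon cells incubated 48 hr with compounds at 37 C.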
ELG1 DNA repair: blocks ELG1-dependent DNA repair in HEK293T cells; HEK293T ELG1-luciferase reporter, luminescence, 16 h; DNA damage induced by 5-fluorouridine; Potency, µM (top dose mostly 46.1 µM), for inactives: at the highest dose activity change, negative = inhibition, most hits filed as inhibitors; 2.3% of 330,000 active; note: % is set by controls: 0 for no effect and ±100 for the full control effect; nearly all actives have a fitted effect of over 55% in size
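HEK293T cells expressing luciferase-tagged ELG1 (2,000/well) received 5-Fluorouridine plus compound or DMSO for 16 hr at 37 °C. Luciferase was read by ONE-Glo luminescence after 30 min at room temperature.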
KB-V1 MDR tox: kills drug-selected multidrug resistant KB-V1 cells. KB-V1 MDR cells viability, CellTiter-Glo, 72 h. Potency, µM (titrated, usually from 46.1 µM), usual class: cytotoxic. 3.4% of 400,000 active; note: % is set by controls: 0 for no effect and ±100 for the full control effect; nearly all actives have a fitted effect of over 60% in size
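In this primary screen, KB-V1 cells overexpressing P-gp are incubated with library compounds (lowest to highest concentration) for 72 h at 37 degrees C before a luminescent ATP viability read.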
KB-3-1 cytotox: kills parental KB-3-1 adenocarcinoma cells | KB-3-1 viability, CellTiter-Glo ATP luminescence, 72 h | Potency, µM (series often up to 46.1 µM), hits mostly cytotoxic | 1.4% of 400,000 active | AID 1347075; note: % is set by controls: 0 for no effect and ±100 for the full control effect; nearly all actives have a fitted effect of over 60% in size
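Parental KB-3-1 adenocarcinoma cells in phenol-red-free DMEM with 10% FBS were pin-treated with compounds at several concentrations, incubated 72 h at 37 °C, and viability read by CellTiter-Glo luminescence; concentration-effect curves were fitted after normalization.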
MCF10A rerep: inducers of DNA re-replication in MCF 10A breast cells; MCF 10A DNA re-replication, Hoechst nuclear intensity, 48 h; 2.9% of 350,000 active; AID 624296; Potency, µM (top dose mostly 46.1 µM), inactives show top-dose activity, positive = re-replication, usual class: activators; note: % of control where 0% means no effect; nearly all actives have a fitted effect of over 50% in size
An asterisk follows results filed as active; i = inactive; u = inconclusive; x = no result shown; ! = repeats disagree; [ ] = remark or other dose. Calls come from the whole dose curve; as a rule, active = well fitted curve in the direction sought with a large enough effect; inconclusive = small, poorly fitted or top-dose-only effect, or another doubt; inactive = no such curve, though single readings can be large; an effect the other way counts as inactive or inconclusive. Potency is the fitted concentration of half-maximal effect.

SMILES	SW480 rerep	ELG1 DNA repair	KB-V1 MDR tox	KB-3-1 cytotox	MCF10A rerep
COC(=O)C1=C(c2ccccc2OCc2ccccc2)C[C@@H]2CC[C@H]1N2C(=O)NCc1ccc(F)cc1	u	-22.8%	18.4µM*	20.6µM*	25.2%
Cc1ccccc1N1C(=O)NC(=O)/C(=C/c2ccc(N3CCOCC3)o2)C1=O	17.3%	2.9%	i	i	u
CC(C)N(CC[C@@](C(N)=O)(c1ccccc1)c1ccccn1)C(C)C	-3.4%	x	x	x	-4.6%
COc1cccc(C(c2nnnn2Cc2ccccc2)N2CCC(n3c(=O)[nH]c4ccccc43)CC2)c1OC (centres undefined)	x	x	18.4µM*	u	x
Cc1nonc1OCCNc1ccc([N+](=O)[O-])c2cccnc12	0.517µM*	4.1%	u	i	5.3%
COc1ccc2cc1Oc1ccc(cc1)C[C@H]1c3cc(c(OC)cc3CCN1C)Oc1c(OC)c(OC)cc3c1[C@H](C2)N(C)CC3	u	5.2%	16.4µM*!	u	u
CCOC(=O)[C@]12Cc3cc(OC)ccc3[C@H]1N(C(C)C)C(=O)c1cc(OC)ccc12	x	x	6.51µM*	10.3µM*	x
COc1ccc(-c2noc(=O)n2Cc2cc(C)ccc2C)cc1	u	u	u	u	16.4µM*
COc1cccc(-n2c(/C=C/c3cccc(C)c3)nc3ccccc3c2=O)c1	x	x	i	i	x
Cc1ccc(-n2nc(C)cc2NC(=O)COc2cc(C)cc3oc(=O)c4c(c23)CCC4)cc1	1.4%	u	2.06µM*	i	-2.4%
CCC(C)NC(=O)c1c(N)n(CC2CCCO2)c2nc3ccccc3nc12 (centres undefined)	18.4µM*	20.6µM*	u	i	u
CNC(=O)Oc1ccccc1C(=O)Nc1ccccc1	1.3%	x	x	x	3.5%
C=CCn1c(O)c(C(C)=NCCC(c2ccccc2)c2ccccc2)c(=O)[nH]c1=O	31.9%	7.31µM*	u	i	1.1%
CC1(C(=O)O)CCCC2(C)c3cc(O)ccc3CCC12 (centres undefined)	-13.2%	x	i	i	18.4µM*
C[C@]12CCC(=O)C(O)=C1CC[C@@H]1[C@H]3CCC(=O)[C@@]3(C)CC[C@@H]12	-1.6%	x	x	x	14.9%
CC(C)(COC(=O)C(c1ccccc1)c1ccccc1)CN1CCOCC1	11.5%	x	i	i	u
O=C(NNc1c(F)c(F)cc(F)c1F)c1cc2ccccc2oc1=O	-3.7%	u	i	i	-8.4%
CC(C)[C@H]1CC2C3CC=C4C[C@@H](O)CC[C@]4(C)C3CC[C@]2(C)[C@H]1O (some centres undefined)	u	11.8%	i	i	18.4µM*
OC(Cn1cncn1)(Cn1cncn1)c1ccc(F)cc1F	u	x	i	i	-7.0%
CC(C)C(=O)Nc1ccc([N+](=O)[O-])c(C(F)(F)F)c1	-84.4%	-29.2%	u	i	-9.9%
CCN(CC)S(=O)(=O)c1ccc(C(=O)O)cc1	u	u	i	i	0.8%
O=C1CC2OCC=C3CN4CCC56c7ccccc7N1C5[C@H]2[C@H]3C[C@H]46 (some centres undefined) (tested in a mixture with another compound)	-4.5%	x	x	x	x
CCOc1cc(-c2nc3c(C)cccn3c2NCC2CCCO2)ccc1O (centres undefined)	-2.6%	u	5.17µM*	i	0.0%
O=C(Nc1ccc2c(c1)OCCO2)c1cccn(Cc2cccc([N+](=O)[O-])c2)c1=O	x	x	i	i	x
Clc1ccc(Cl)cc1	1.5%	x	x	x	-1.2%
SMILES	SW480 rerep	ELG1 DNA repair	KB-V1 MDR tox	KB-3-1 cytotox	MCF10A rerep
O=C(NCCc1ccccc1)[C@@H]1CC=C[C@@H]2CCN(Cc3ccc(Cl)c(Cl)c3)C(=O)[C@@H]21	u	x	16.4µM*!	u	u
CC(O)CNc1ccc([N+](=O)[O-])c2cccnc12 (centres undefined)	0.0%	7.5%	i	i	0.3%
COc1ccc(NC(=O)c2ccc(NC(=O)c3nc4nccc(C)n4n3)cc2)cc1	4.9%	u	u	i	-2.1%
CC(=O)O[C@H]1CC[C@@]2(C)C(=CC[C@@H]3[C@@H]2CC[C@]2(C)C(=O)CC[C@@H]32)C1	-22.0%	0.2%	u	i	-3.1%
CCOP(=S)(OCC)N1CCOCCOCCN(P(=S)(OCC)OCC)CCOCCOCC1	17.6%	-19.0%	i	i	23.5%
C[C@]12CC[C@H]3[C@@H](CC[C@]4(O)C[C@@H](O)CC[C@]34C=O)[C@@]1(O)CC[C@@H]2C1=CC(=O)OC1	2.59µM*	u	0.92µM*	0.517µM*	u
CC(=O)OCC(=O)C1CCC2C3CC=C4CC(O)CCC4(C)C3CCC12C (centres undefined)	-2.7%	16.9%	14.6µM*	i	4.1%
CC(C)CCOP(=O)(c1ccc(N(C)C)cc1)C(O)c1ccccc1 (centres undefined)	u	-0.4%	i	i	-1.4%
O=C(CCn1nc(-c2ccc(Cl)cc2)ccc1=O)N1CCC2(CC1)OCCO2	-7.5%	-4.2%	i	i	-2.2%
Cc1cc(NC(=O)COC(=O)c2c(C)nn(Cc3ccccc3)c2Cl)no1	0.9%	-4.0%	i	i	8.7%
O=C1C=C2C=C[C@@H]3CC2(O1)[C@H]1CCCCN31	-49.9%	u	u	u	14.0%
CCc1ccc(OCC(=O)N2CCN(CCc3ccncc3)CC2)cc1	x	x	i	i	x
C[N+]1(C)C2CC[C@H]1CC(OC(=O)[C@@H](CO)c1ccccc1)C2 (some centres undefined)	u	x	x	x	8.6%
c1ccc2c(CN3CCOCC3)c[nH]c2c1	-33.0%	-25.2%	i	i	-3.3%
S=c1[nH]nc(-c2ccn[nH]2)n1-c1ccccc1Cl	-4.6%	u	u	i	-0.7%
Cc1nc2cc(-c3ccc(Cl)cc3)nn2c(C)c1CCC(=O)N1CCC2(CC1)OCCO2	-3.6%	x	18.4µM*	i	14.0%
Cc1ccc(C)c(N2CCN(C(=O)CCNS(=O)(=O)c3ccc4c(c3)oc(=O)n4C)CC2)c1	4.8%	u	i	i	-1.8%
O=C(CSC1c2ccccc2-c2ccccc21)N/N=C/c1ccccc1O	u	3.66µM*	5.17µM*	u	2.06µM*
C[C@]12CC[C@H]3C(=CCc4cc(O)ccc43)[C@@H]1CCC2=O	-26.1%	u	8.2µM*	u	u
